Measurements reported in the supplement of paper PMC6555819.

Legend:
Experiment in all cases: PBM binding z-score (relative to random genomic background probes); higher = stronger binding; sequences stand for … in GC…GCGATTGACAGCGTAGAATGAAGG
[1] = tested on: PPARg:RXRa DBDmut IVT, anti-RXR (DBD mutation: RXRa K156A/R161A, NR concentration 270 nM, RXRa partner concentration 90 nM)
Summary of the method: (§1)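 Binding buffer was PBS pH 7.4 with 2% milk, 0.02% Triton X-100, 1 mM DTT, 0.2 mg/mL BSA and 0.4 mg/ml salmon testes DNA. In it, ligand-free nuclear receptor dimers were incubated 1 h on custom Agilent 4×180K protein-binding microarrays carrying double-stranded probes. Antibodies against each partner (one per run) detected binding, and z-scores were calculated against random background probes after regression normalization of scanned fluorescence.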

[2] = tested on: PPARg:RXRa IVT, anti-PPARg (NR concentration 270 nM, RXRa partner concentration 90 nM)
Summary of the method: as §1

[3] = tested on: PPARg DBDmut:RXRa IVT, anti-PPARg (DBD mutation: PPARg1 K132A/R137A, NR concentration 270 nM, RXRa partner concentration 90 nM)
Summary of the method: as §1

[4] = tested on: PPARg DBDmut IVT, anti-PPARg (DBD mutation: PPARg1 K132A/R137A, NR concentration 270 nM)
Summary of the method: as §1

[5] = tested on: PPARg homodimer (NR concentration 180 nM)
Summary of the method: as §1

[6] = tested on: PXR:RXRa (NR concentration 270 nM, RXRa partner concentration 90 nM)
Summary of the method: as §1

[7] = tested on: PXR homodimer (NR concentration 270 nM)
Summary of the method: as §1

[8] = tested on: RARa:RXR (NR concentration 270 nM, RXRa partner concentration 90 nM)
Summary of the method: as §1

[9] = tested on: RARa homodimer (NR concentration 270 nM)
Summary of the method: as §1

[10] = tested on: RARb:RXRa (NR concentration 270 nM, RXRa partner concentration 90 nM)
Summary of the method: as §1

[11] = tested on: RARb homodimer (NR concentration 270 nM)
Summary of the method: as §1

[12] = tested on: RARg:RXRa (NR concentration 270 nM, RXRa partner concentration 90 nM)
Summary of the method: as §1

[13] = tested on: RARg homodimer (NR concentration 270 nM)
Summary of the method: as §1

[14] = tested on: RXRa DBDmut IVT, anti-RXR (DBD mutation: RXRa K156A/R161A, NR concentration 90 nM)
Summary of the method: as §1

[15] = tested on: RXRa homodimer (NR concentration 180 nM)
Summary of the method: as §1

[16] = tested on: THRa:RXRa (NR concentration 90 nM, RXRa partner concentration 90 nM)
Summary of the method: as §1

[17] = tested on: THRa homodimer (NR concentration 90 nM)
Summary of the method: as §1

[18] = tested on: VDR homodimer (NR concentration 270 nM)
Summary of the method: as §1

Sequence	PBM binding z-score [1]	PBM binding z-score [2]	PBM binding z-score [3]	PBM binding z-score [4]	PBM binding z-score [5]	PBM binding z-score [6]	PBM binding z-score [7]	PBM binding z-score [8]	PBM binding z-score [9]	PBM binding z-score [10]	PBM binding z-score [11]	PBM binding z-score [12]	PBM binding z-score [13]	PBM binding z-score [14]	PBM binding z-score [15]	PBM binding z-score [16]	PBM binding z-score [17]	PBM binding z-score [18]
TCTATTAGTTCAAGGGCAACCGACGAGTCCGTTT	2.36	1.14	0.61	1.22	1.87	2.28	2.5	1.55	1.41	3.08	2.81	2.08	2.62	2.6	1.58	1.92	1.36	3.41
CAAACTAGGTCACGAACGGTCAAAGTCGAATGAC	8.77	9.13	8.12	6.44	4.03	3.71	0.663	4.05	2.03	4.7	4.43	5.69	6.24	1.66	4.56	4.08	1.74	1.44
CGAACTAGGGCATCCAGGACAGTGAATACATTGA	7.07	6.16	1.33	1.16	0.204	-0.0736	0.524	0.0025	-0.274	1.3	0.585	0.674	1.17	0.66	0.135	1.61	0.745	0.366
TGTCAAAGTTCAAAGGTAGCGTAAGTATCCACAC	0.0975	4.06	0.876	0.963	-0.119	5.11	3.16	4.97	0.73	5.09	3.86	5.84	5.8	4.41	6.07	2.76	-0.0719	3.39
CAAACTAGATCACCGGAAGGTCAAAGTCCGCATG	3.34	3.13	0.538	0.366	2.31	3.54	1.53	3.99	1.63	3.21	4.03	4.08	2.88	0.674	3.47	2.76	1.06	2.12
CCTTACGGGTCACTCCAGTTTATAGCATCGGAGT	2.98	3.39	0.913	0.686	2.32	6.04	1.06	3.6	0.603	3.74	2.7	4.06	4.22	1.78	3.83	4.11	0.161	2.06
CCTAGTTGGTCAATGTCACACACGCTATAGGTAC	1.5	1.6	1.25	1.28	1.57	0.71	0.574	0.851	1.91	1.4	1.52	1.07	1.59	1.04	0.701	0.639	0.635	0.802
TAGCCTAGGTCAGATCGGGCCAGGATACGCTATA	-0.033	1.22	-0.531	-0.442	-0.135	0.771	-0.663	0.816	-1.26	3	1.88	2.77	3.35	-0.775	1.45	4.2	0.225	-0.433
TCAAATAGGTAAAAGGTGAAAGTCGGTGTGGTAA	4.66	4.53	0.779	0.749	2.29	1.91	0.411	3.31	1.82	2.27	2.05	1.86	1.07	2.15	3.26	1.77	0.3	0.497
GCAGACAGATGAAACGCAGGTAACTCAGGGTGGC	-0.362	-0.767	-1.03	-0.761	-1.19	-0.681	-0.52	-0.161	-0.884	-1.1	-0.914	-0.366	-0.316	-0.516	-0.162	0.473	-1.03	-0.594
CATACAGGGTCAGCTAGGCCAGAGTTGGGACGGC	1.33	2.34	0.63	0.195	0.968	1.85	-0.0328	2.78	0.28	4.17	3.24	4.28	4.57	1.31	4.06	3.02	0.732	1.33
GGAACGAGGGCAAGTGGATAGCAGAGTTTGATGG	3.83	2.95	0.27	0.066	0.34	0.612	0.421	0.505	-0.0317	2.65	1.59	1.62	2.03	1.93	0.87	1.1	-0.000164	1.39
ATCGAAAGATCGTGAGGTGAGTATACAGAAAGGC	-1.15	0.285	0.657	0.767	-0.197	-0.0729	-0.403	0.277	-0.457	0.133	-0.106	0.546	0.519	-0.575	0.649	1.73	0.91	-0.449
ACTGGCAGGCCAAGTTTGGGTCACTCAAACAAAG	-0.444	0.61	-1.01	-1.29	0.0864	0.677	-0.347	1.4	-0.396	1.74	2.35	2.51	1.97	-0.557	0.925	2.56	1.14	-0.0755
CAAACTAGGTCAAGGTAAAAGTCGGTTTGTGCCA	8.78	8.76	1.41	0.73	1.61	1.54	-0.0973	2.24	0.604	4.42	3.47	3.84	5.09	1.52	2.93	3.03	1.49	0.742
AGCCAAAGTTCAGGACGAGGTAACGTAAAGCACG	-0.0528	1.03	-0.637	-0.0617	1.29	2.65	0.942	2.64	0.246	4.33	3.29	4.54	4.18	2.63	3.05	3.87	1.74	1.79

Sequence	PBM binding z-score [1]	PBM binding z-score [2]	PBM binding z-score [3]	PBM binding z-score [4]	PBM binding z-score [5]	PBM binding z-score [6]	PBM binding z-score [7]	PBM binding z-score [8]	PBM binding z-score [9]	PBM binding z-score [10]	PBM binding z-score [11]	PBM binding z-score [12]	PBM binding z-score [13]	PBM binding z-score [14]	PBM binding z-score [15]	PBM binding z-score [16]	PBM binding z-score [17]	PBM binding z-score [18]
AGCGAAAGGTCGTGAGGTGAGTATACAGAAAGGC	0.425	2.63	0.478	1.08	1.38	2.81	0.0715	3.96	0.217	4.29	3.19	4.63	3.87	0.985	5.33	3.46	1.27	0.74
CTCGAAAGGTCGGTTGGGGTGAGTATACGGATAA	0.404	1.47	0.0444	1.01	1.6	3.44	0.962	2.76	0.684	3.31	2.88	3	2.42	1.18	2.69	4.95	1.86	1.55
GCTGCTAGGTCCGGTTGGTCAGCTAACGGGTACG	-0.426	-0.34	-1.47	-1.49	-1.32	-0.574	-0.913	-0.552	-1.7	0.0828	-0.107	-0.731	-0.757	-0.46	-0.726	-0.903	-0.944	-0.324
CGTCCAAGGTCAATGCTAGGTCAGTGAAAGCATT	3.41	3.83	0.477	0.749	6.35	5.01	1.68	6.41	1.72	5.23	4.88	7.68	6.83	3.85	5.28	4.31	2.74	3.1
CCTCGGAGGACAAAAGGAGGTCAGAGCTGCCAGA	0.965	1.96	-1.11	-2.13	1.84	2.15	0.144	2.45	0.515	2.39	3.07	3.24	2.75	0.256	1.82	2.5	0.878	1.23
TCTCGGAGGCCACGAAAGGTCAGAGCTCGACATC	1.78	1.96	0.112	-0.0793	2.29	4.58	-0.146	4.54	0.24	4.24	4.92	4.88	5.06	0.746	4.3	4.02	0.552	0.735
TCTCGGAGGACACGAAAGGTCAGAGCTCGACATC	1.62	1.53	0.174	-1.26	3.04	3.96	0.404	4.18	1.9	4.14	4.73	4.97	5.83	0.844	3.97	3.52	1.08	0.918
GATACAGGGTCAGCTCGAGGCCAGAGTATGGAAA	1.36	2.36	-0.23	-0.691	1.54	3.47	-0.0374	3.66	-0.0976	4.12	3.45	6.05	4.74	1.23	4.4	3.83	0.628	0.917
ACAGACAGGTGAGTGAAGGTAACTCACCTGGACG	0.281	1.01	0.307	0.131	-0.03	-0.17	-0.14	0.495	-0.345	0.553	0.335	0.343	0.628	-0.647	0.429	1.83	-0.0711	-0.74
CCGACTGGGGCAGAAAGGTTACCTTACCATCCGG	1.43	1.85	-1.35	-1.29	0.0892	0.658	-0.611	1.48	-0.873	1.5	1.97	1.25	0.987	-0.233	1.28	1.39	0.772	-0.247
AGTCAAAGTTCACTAGGTCACGTAAGATTCAGCT	5.56	6.73	1.41	1.03	4.02	5.52	3.91	5.75	1.46	5.27	5.29	6.62	7.17	4.43	5.44	3.72	2.54	4.43
TAGCCTAGGTCATTCAGGGGCCAGTAGAGAAAGC	1.64	2.66	-0.415	-0.024	1.83	2.21	-0.162	3.33	0.0247	3.88	3.21	6.31	4.35	1.84	2.97	3.63	0.688	1.53
ATGTCTAGGTAACAAGTTCAGTGAAAGAGAGGAC	2.05	2.17	1.24	0.999	0.836	1.69	1.68	0.876	0.818	1.56	1.85	1.29	1.35	0.903	0.727	1.56	0.576	2.23
AGAATGAGGTTATTTAGATCAGGGAATTGCGGTC	2.96	2.43	1.1	0.243	1.23	1.34	0.696	1.6	0.731	1.38	0.824	1.13	0.824	2.53	1.9	2.17	1.06	1.48
GCTAGTTGGTCAGTTAAAGGTCACACACCGGTCG	1.33	2.95	0.429	0.266	5.59	4.98	1.44	6.18	2.99	4.13	5.09	5.56	4.82	0.773	5.12	3.53	2.36	2.33
